High-throughput results (PubChem BioAssay)
This is a sample that favours compounds with a hit; in the whole collection about 1.1% have one here.
CaV13 FRET inh: Disruptors of the CACNA1D IQ motif to Ca2+-dependent inactivation inhibitor domain association, primary screening, Förster resonance energy transfer in intact living …; HEK cells, CFP/YFP FRET ICDI-IQ, plate reader, 10 min; percent FRET-ratio fall versus neutral wells; hit rate 0.098% among 340,000; AID 743397; inhibition, % at 12.3 µM;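 active = mean replicate inhibition of at least 30% and at least 1% of replicates passing that level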;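 note: 0% = median of the neutral control wells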
VLA-4 inh: inhibition in a human VLA-4 binding assay; P13612; VLA-4 expressing cells, ligand binding flow cytometry; inhibition, % (about 7 µM as worked out from the volumes in the protocol); hit rate 0.2% among 330,000; in the data active = inhibition above about 50%
Exocytosis inh: blocks lytic granule exocytosis | TALL-104 LAMP-1 surface exposure, flow cytometry; cells stimulated with thapsigargin and PMA | inhibition, % at 10 µM | hit rate 0.66% among 360,000 | AID 651702;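 active = inhibition above about 55%, limit read from the data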
ABCB6 inh 2: human ABCB6 transporter inhibition. AID 602162. K562-ABCB6 porphyrin accumulation, flow cytometry, 1 h; active compounds read low. hit rate 0.19% among 360,000. Q9NP58. fluorescence ratio to DMSO, % at 10 µM;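 active = fluorescence ratio to DMSO below 75%, the collection mean minus 3 SD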;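 note: signal is porphyrin accumulated inside mitochondria; 100% equals median channel fluorescence of DMSO control wells; lower ratio means ABCB6 inhibition with less porphyrin fluorescence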
Target sequence (Q9NP58 whole entry, looked up): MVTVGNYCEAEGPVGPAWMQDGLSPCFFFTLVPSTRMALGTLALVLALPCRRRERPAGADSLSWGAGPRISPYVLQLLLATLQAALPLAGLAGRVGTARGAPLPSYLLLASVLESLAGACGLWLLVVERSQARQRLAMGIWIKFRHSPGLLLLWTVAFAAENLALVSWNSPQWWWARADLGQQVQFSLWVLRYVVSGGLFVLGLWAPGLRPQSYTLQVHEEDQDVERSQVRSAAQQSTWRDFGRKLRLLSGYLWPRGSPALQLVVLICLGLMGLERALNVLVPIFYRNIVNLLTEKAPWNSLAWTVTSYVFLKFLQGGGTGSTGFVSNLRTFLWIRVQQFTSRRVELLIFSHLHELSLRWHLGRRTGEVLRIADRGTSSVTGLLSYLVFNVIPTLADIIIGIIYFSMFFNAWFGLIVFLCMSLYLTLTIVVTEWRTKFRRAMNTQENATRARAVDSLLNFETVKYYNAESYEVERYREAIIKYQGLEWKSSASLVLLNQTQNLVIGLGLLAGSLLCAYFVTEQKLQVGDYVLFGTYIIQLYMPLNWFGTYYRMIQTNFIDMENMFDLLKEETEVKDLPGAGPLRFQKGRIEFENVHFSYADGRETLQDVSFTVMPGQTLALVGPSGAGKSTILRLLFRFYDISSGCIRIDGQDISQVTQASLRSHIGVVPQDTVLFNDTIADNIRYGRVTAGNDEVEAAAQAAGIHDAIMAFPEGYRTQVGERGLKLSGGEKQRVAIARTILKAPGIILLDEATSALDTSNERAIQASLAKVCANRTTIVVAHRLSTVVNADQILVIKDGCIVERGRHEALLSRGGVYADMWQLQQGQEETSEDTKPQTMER
Active calls of the source: *; . = not tested or not shown; + = active, no number.

SMILES	CaV13 FRET inh	VLA-4 inh	Exocytosis inh	ABCB6 inh 2
CC(=O)c1cccc(NCC(=O)N2CCN(S(=O)(=O)c3ccccc3)CC2)c1	-2	-12	-1	103
CCOC(=O)c1c(-c2ccc(C)o2)csc1NC(=O)CSc1nncs1	.	-4	90*	102
O=c1c(Br)ccc(Br)cc1Br	-6	.	46	19*
Cc1ccc(SCc2c(C(=O)N/N=C/c3ccccc3)nnn2-c2nonc2N)cc1	-5	10	85*	98
Cc1nn(-c2ccccc2)c(Cl)c1C(=O)NNC(=O)c1ccccc1O	-14	10	-6	103
O=C(CS)Nc1ccc2ccccc2c1	-2	5	67*	94
Cn1c(C(=O)Nc2ccc3c(c2)OCCO3)cc2c(=O)n(C)c3ccccc3c21	5	-18	80*	99
Cc1ccccc1-c1cc2nc(NCCOc3ccccc3Cl)n(C)c(=O)c2s1	-13	.	9	99
COC(=O)C1=C(C)N(Cc2ccc(Cl)cc2)C(=S)NC1c1ccc(Br)cc1 (stereo not given)	-4	.	.	.
COc1ccc(C(=O)Nc2ccc(Cl)c(S(=O)(=O)N3CCOCC3)c2)cc1	-5	-12	2	101
Cc1cccc(NCCC(=O)c2ccc([N+](=O)[O-])cc2)c1C	-2	-2	107*	96
CCN1C(c2ccccc2)=C(c2ccccc2)S/C1=C/C=C1\SC(=S)N(C)C1=O	-6	.	59*	190
CC(/C=C1\SC(=Nc2cccnc2)NC1=O)=C\c1ccccc1	-5	3	57*	102
Cc1cccn2c(=O)c3cc(C(N)=S)c(=N)n(CCCN4CCOCC4)c3nc12	+	-5	0	112
CCOC(=O)N[C@H](C(=O)N1CCC[C@H]1C(=O)NCc1ccccc1)C(C)C	-4	.	.	.
COc1ccc(N(C(=O)c2ccco2)C(C(=O)NC2CCCC2)c2ccc(OC)c(OC)c2)cc1 (stereo not given)	-4	9	-2	100
COc1ccccc1CNC(=O)COC(=O)C1CCN(S(=O)(=O)c2c(Cl)cccc2Cl)CC1	-2	.	1	91
O=C(NCCN1CCOCC1)C1CCN(S(=O)(=O)N2CCCC2)CC1	-4	-8	0	101
Cc1ccc(S(=O)(=O)CCC(=O)OCC(=O)Nc2cccc(S(=O)(=O)N3CCCCC3)c2)cc1	58*	.	-7	95
CC(C)(C)n1[nH]c2c3c(ccc2c1=O)C(=O)c1ccccc1C3=O	-6	-18	0	98
CN(C)CCCn1c(=S)[nH]c2ccccc2c1=O	3	2	0	105
O=S(=O)(c1ccc(F)cc1)N1CCCc2nc(-c3ccc(F)cc3)ccc21	-8	.	.	.
CN(C(=O)[C@H]1O[C@@H](n2cnc3c(=O)[nH]c(N)nc32)[C@H](O)[C@@H]1O)C1CCCCC1	-3	.	.	.
COc1cc2c(cc1OC)C(c1ccccc1[N+](=O)[O-])=NCC2	-10	.	-4	96
CCN(CC(=O)Nc1ccccc1C(F)(F)F)C(=O)c1cc(S(=O)(=O)N2CCCCCC2)ccc1OC	-4	-2	-2	93
SMILES	CaV13 FRET inh	VLA-4 inh	Exocytosis inh	ABCB6 inh 2
CCOc1ccc(NC(=O)Cn2cc(C(C)=O)c3ccccc32)cc1	-18	4	-2	97
O=S(=O)(c1ccc2ccccc2c1)N1CCN(S(=O)(=O)c2c(F)cccc2F)CC1	-9	6	2	99
CC(C)[C@H](NS(=O)(=O)c1ccccc1F)C(=O)NC1CCCCC1	-6	7	-2	97
Cc1ccc(S(=O)(=O)N2CCN(C(=O)COC(=O)Cc3ccc(Cl)cc3)CC2)c(C)c1	-2	35	-1	101
C[C@H](O)[C@@H]1CN2CCc3c([nH]c4ccccc34)[C@@H]2C[C@@H]1N(C)CC1CCCCC1	-5	.	.	.
C=C(C)C(=O)N1CC2(CC(c3cccc(NC(=O)/C(C)=C\C)c3)=NO2)C[C@H]1C(N)=O (stereo not given in full)	-8	5	4	84
COC1=C(OC)C(=O)C(Sc2ccc3ccccc3c2)=CC1=O	-2	.	86*	93
C=CCNC(=O)c1ccccc1NC(=O)Nc1ccccc1	-6	5	0	95
Cc1ccccc1Oc1nc2c(C)cccn2c(=O)c1/C=C(\C#N)C(=O)NC1CCS(=O)(=O)C1 (stereo not given)	-1	10	82*	101
Cc1ccc(-c2ccc(/C=N/NC(N)=S)o2)cc1	-4	-7	103*	93
Cc1cccc(COC(=O)Nc2ccc(NC(=O)c3ccccc3Cl)cc2)c1	0	16	-8	91
Cn1cccc1/C=N/NC(=O)c1sc2cc(Cl)ccc2c1Cl	42*	-11	.	.
Cc1oc(=O)c(NC(=O)c2ccccc2)cc1C(=O)c1ccccc1	-5	41	75*	103
Cc1ccsc1/C=N/NC(=O)CNC(=O)c1cccc([N+](=O)[O-])c1C	9	56*	-3	97
O=S(=O)(NCC1NCCc2ccccc21)c1ccccc1 (stereo not given)	-5	12	1	103
Cc1ccc(OCCN2C(=O)C(=O)c3cc(C)ccc32)cc1	-15	47	72*	99
CC1CCCCC1NC(=O)CN1C(=O)c2cccc(N)c2C1=O (stereo not given)	+	.	2	100
CCCOc1ccccc1/C=C1\SC(N)=NC1=O	44*	5	-3	97
Cc1sc2ccc3sccc3c2[n+]1C	-2	4	83*	97
O=C(NCc1cccnc1)/C(=C\c1ccc(-c2cccc(Cl)c2)o1)S(=O)(=O)c1ccccc1	-8	32	90*	90
COC(=O)C1=C(C)N(Cc2ccc(Cl)cc2)C(=S)NC1c1cccc(Br)c1 (stereo not given)	-3	.	.	.
COc1cccc(NC(=O)c2nc(S(C)(=O)=O)ncc2Cl)c1	-6	21	14	96
Cc1cc(/C=C2/C(=N)N3C(c4ccccc4)=CSC3=NC2=O)c(C)n1-c1ccc(Cl)cc1	-17	.	60*	98
CCOC(=O)c1c(NC(C)=O)sc2c(OCCN(CC)CC)c(Br)ccc12	-4	3	9	92
O=C(NCCc1ccccc1)C(c1cccs1)N(C(=O)CCl)c1ccc(Cl)cc1 (stereo not given)	-16	-7	-20	33*
